Compound activity (PubChem)
In the library only some 10% were active in any assay of this set; here they are far more common.
NPR1 antag: antagonists of human natriuretic peptide receptor Npr1. HEK293 hNpr1 GloSensor cGMP, ANP-stimulated luminescence. P16066. Potency, µM (doses to about 46.3 µM), for the others: at the highest dose activity change, negative = inhibition, most hits filed as inhibitors. 76,000 tested, 1.6% active; calls by dose curve; further: nearly all actives have a fitted effect of over 60% in size
Target sequence (P16066 whole entry, looked up): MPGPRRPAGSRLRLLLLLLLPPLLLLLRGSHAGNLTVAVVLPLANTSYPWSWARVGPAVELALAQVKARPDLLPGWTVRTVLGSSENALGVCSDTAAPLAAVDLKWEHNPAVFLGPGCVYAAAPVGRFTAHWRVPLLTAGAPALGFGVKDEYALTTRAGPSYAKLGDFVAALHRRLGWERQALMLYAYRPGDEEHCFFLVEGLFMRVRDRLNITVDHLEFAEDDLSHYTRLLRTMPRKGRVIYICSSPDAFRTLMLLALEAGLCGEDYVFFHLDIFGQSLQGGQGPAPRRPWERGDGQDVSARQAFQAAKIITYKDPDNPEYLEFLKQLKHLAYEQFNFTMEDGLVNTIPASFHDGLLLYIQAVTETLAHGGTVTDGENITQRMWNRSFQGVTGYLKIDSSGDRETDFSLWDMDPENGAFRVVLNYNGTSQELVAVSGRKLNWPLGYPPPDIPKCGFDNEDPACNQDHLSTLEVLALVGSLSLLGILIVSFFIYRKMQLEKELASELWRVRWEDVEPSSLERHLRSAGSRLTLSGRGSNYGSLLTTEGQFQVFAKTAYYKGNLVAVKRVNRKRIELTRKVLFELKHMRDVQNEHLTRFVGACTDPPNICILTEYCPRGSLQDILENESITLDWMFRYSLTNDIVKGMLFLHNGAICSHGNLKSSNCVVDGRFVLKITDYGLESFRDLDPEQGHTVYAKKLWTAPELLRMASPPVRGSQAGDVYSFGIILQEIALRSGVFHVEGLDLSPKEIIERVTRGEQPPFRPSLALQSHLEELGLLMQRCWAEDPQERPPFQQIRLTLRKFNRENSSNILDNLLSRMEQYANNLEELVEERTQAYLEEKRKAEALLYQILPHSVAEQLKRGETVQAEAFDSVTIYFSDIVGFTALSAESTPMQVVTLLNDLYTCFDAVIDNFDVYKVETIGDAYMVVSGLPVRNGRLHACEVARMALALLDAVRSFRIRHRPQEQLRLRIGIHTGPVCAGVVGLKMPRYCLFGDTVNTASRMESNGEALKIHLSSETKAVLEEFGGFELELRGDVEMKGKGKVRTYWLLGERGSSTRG
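Compound pre-incubated 30 min at room temperature on GloSensor-loaded HEK293 cells stably carrying hNpr1 and the pGS-40F cGMP biosensor. Stimulation uses hNppA at 0.1 nM final; luminescence is taken at baseline and 20 min post-agonist.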
HEK cytotox: cytotoxic compounds in HEK 293 cells | HEK 293 viability, ATP luminescence (CellTiter-Glo), 48-72 h | Potency, µM (top dose mostly 115 µM), for the others: at the highest dose activity change, negative = cytotoxicity, hits mostly inhibitors | 94,000 tested, 6.6% active; further: nearly all actives have a fitted effect of over 60% in size
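HEK 293 seeded at 250 cells/well receive compound via pintool. After 48 or 72 hr at 37 degree Celsius, 5% CO2 and 95% humidity, CellTiter-Glo is dispensed and luminescence read following 10 min at room temperature.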
NIH3T3 tox: cytotoxic compounds in NIH 3T3 cells. AID 1345082. NIH 3T3 viability, CellTiter-Glo ATP luminescence, 48-72 h. Potency, µM (series often up to 96.7 µM), for the others: at the top dose activity change, negative = cytotoxicity, most hits filed as inhibitors. 94,000 tested, 4.3% active; further: nearly all actives have a fitted effect of over 55% in size
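Cells were seeded at 400 per well, treated with pin-transferred compound, and kept 48 or 72 hr at 37 °C before CellTiter-Glo addition and luminescence imaging of cellular ATP.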
GPT2 inh: inhibitors of human GPT2 alanine aminotransferase | 100,000 tested, 0.25% active | Potency, µM (doses to about 57.7 µM), without a hit: at the top dose activity change, negative = inhibition, most hits filed as inhibitors | Q8TD30 | Recombinant GPT2, coupled pyruvate oxidase/HRP Amplex Red fluorescence; further: nearly all actives have a fitted effect of over 60% in size
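Recombinant GPT2 (10ng/uL) with 250uM a-KG and 2mM L-alanine, 30 min at room temperature, in HEPES pH 7.5 buffer. Pyruvate detected by pyruvate oxidase/HRP/Amplex Red fluorescence after 30 min in the dark; AOA (50uM) as positive control.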
FLuc inh: blocks purified firefly luciferase enzyme activity. 76,000 tested, 2.5% active. P08659. Potency, µM (series often up to 115 µM), usual class: inhibitors. purified P. pyralis luciferase, luminescence, biochemical; further: nearly all actives have a fitted effect of over 65% in size
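Luminescence read by CCD imaging after purified firefly luciferase (10nM final) was added to substrate buffer holding 10uM D-luciferin and 10uM ATP, pH 7.5, pre-dosed with compound.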
* hit, by the source's call; i = inactive; ? = inconclusive; · = no result shown; [ ] = remark or other dose. Unless noted, the call rests on the fitted dose curve; in most records, active means well fitted curve in the direction sought with a large enough effect; inconclusive means small, poorly fitted or top-dose-only effect, or another doubt; inactive means no such curve, though single readings can be large; an effect the other way counts as inactive or inconclusive. On the % scale 0 is the no-effect control and ±100 the full control effect; potency means the concentration at half of the fitted maximal effect.

SMILES	NPR1 antag	HEK cytotox	NIH3T3 tox	GPT2 inh	FLuc inh
O=C(NCc1ccccc1)C1(c2ccc(Cl)cc2)CCOCC1	·	-25%[172 µM]	?	·	·
CC1Oc2ccc(NC(=O)c3ccc(Cl)cc3)cc2CN(Cc2cc(F)cc(F)c2)C1=O (stereo not drawn)	-23%	20µM*	?	i	i
O[C@H]1CCCC[C@@H]1NC1CCN(c2nc3ccc(Cl)cc3s2)CC1	?	22µM*	10µM*	-3%	?
O=C(NCC(=O)N1CCOCC1)c1cccc(-c2ccc(C(F)(F)F)cc2)c1	·	?	?	-5%	·
COc1ccc(C(=O)NC[C@@H]2C=C(C)[C@H](Cc3nnc(-c4ccncc4)o3)C[C@H]2C(C)C)cc1	?	50µM*	?	4%	i
O=C(NCCC1CCN(C(=O)Nc2cccc(F)c2)CC1)c1cc(F)ccc1F	-3%	-19%	?	i	i
CC1=C[C@@H](CN(C)C)[C@H](C(C)C)C[C@H]1Cc1nc2c(C)cccc2[nH]1	4%[70.6 µM]	100µM*	89µM*	-3%[88.5 µM]	i
N#Cc1ccc(CN2C3CCC2CN(C(=O)c2ccncc2)C3)cc1	-7%[70.6 µM]	?	?	4%[88.5 µM]	i
Cc1ccc(CNC(=O)c2cc3c(N(C)Cc4ccccc4)nc(C)cn3n2)cc1	7%	?	?	i	i
CC1(c2cccnc2)N(Cc2ccccc2)C(=O)OC12CCN(C(=O)COc1ccccc1)CC2 (stereo not drawn)	1%	-9%	32µM*	1%	i
CCOCCNC(=O)C1CCCN(Cc2cccc(-c3ccc(F)cc3F)c2)C1 (stereo not drawn)	·	?	?	-25%	·
O=C(N[C@@H]1CN(C(=O)Nc2cccc(C(F)(F)F)c2)CCC[C@H]1O)c1ccc(OCc2ccccc2)cc1	2%	32µM*	40µM*	-9%	i
O=C(Nc1cccc2ccccc12)O[C@@H]1CO[C@H]2[C@@H]1OC[C@@H]2NC(=S)Nc1ccc(Cl)cc1	-5%	40µM*	?	i	i
Cc1oc(C(O)c2ccccc2)nc1C(=O)Nc1ccc(C(=O)Nc2ccccc2)cc1 (stereo not drawn)	?	32µM*	45µM*	2%[88.5 µM]	?
CC1=C[C@@H](CNCc2ccccc2)[C@H](C(C)C)C[C@H]1Cc1nc2c(C)cccc2[nH]1	?	25µM*	28µM*	-2%[88.5 µM]	i
COCCNC(=O)c1nc(-c2ccccc2)c2ccccn12	7%[70.6 µM]	100µM*	?	-21%[88.5 µM]	i
O=C(c1ccc(Cl)cc1)N1CC2(CCN(Cc3ccccn3)CC2)Cc2ccccc21	·	?	?	-2%	·
C=CCNC1=C2C[C@@H](C)C[C@H](OC)[C@@H](O)[C@@H](C)C=C(C)[C@H](OC(N)=O)[C@@H](OC)C=CC=C(C)C(=O)NC(=CC1=O)C2=O	·	·	·	3%	·
CC(C)CCN1C[C@@H]2[C@H](C1)N(CCOc1ccccc1)C(=O)C(C)(C)[S+]2(=O)[O-]	5%[70.6 µM]	112µM*	?	i	i
COc1ccc(-c2nc(C)nc3c2CN([S+](=O)([O-])c2ccccc2)CC3)cc1	·	i	35µM*	i	·
N#Cc1ccc(CN2CCC3(COc4ccccc4C(=O)N3)C2)cc1 (stereo not drawn)	?	63µM*	32µM*	-4%[88.5 µM]	i
COc1cccc(C(=O)N2CCN(C(=O)c3nc4cccnc4n(Cc4ccccc4)c3=O)CC2)c1	·	-17%	-27%	i	·
O=C(c1ccccc1)N1Cc2ccccc2CC2(CCCCN2CC2CCNC2)C1 (stereo not drawn)	·	79µM*	?	1%	·
COc1ccccc1CNC(=O)c1cc2n(n1)CC(c1ccc(Cl)cc1)OC2 (stereo not drawn)	?	40µM*	?	i	i
CCOc1ccccc1NC(=O)CC1CCCN(c2cnn(CC3CC3)c(=O)c2)C1 (stereo not drawn)	0%	?	35µM*	-2%	i
SMILES	NPR1 antag	HEK cytotox	NIH3T3 tox	GPT2 inh	FLuc inh
COc1ccccc1N1CCN(C(=O)Cn2cccc2-c2nc(-c3ccc(F)cc3)no2)CC1	-4%	40µM*	?	-9%	i
COCCNC(=O)c1cc(-c2ccc(F)cc2)nc2c1cnn2C	·	?	?	i	·
CC(C)(C)c1cc(C[C@@H]2C[C@H](NS(=O)(=O)c3ccccc3)C2(C)C)no1	-1%[70.6 µM]	71µM*	?	0%[88.5 µM]	i
Cc1ccc([S+](=O)([O-])N2CCc3nc(-c4ccc(Cl)cc4)nc(-c4ccccc4)c3C2)cc1	-2%	?	-13%	5%	28µM*
O=C(Cc1ccc(F)cc1)N1CCC2(CC1)CC(=O)N(c1ccccc1)c1ccccc1O2	-9%	40µM*	40µM*	i	i
COc1ccccc1-c1ccc2ncc(Nc3cccnc3OC)n2n1	-14%[70.6 µM]	?	?	i	i
CN1CCC(NC(=O)C2(C)CN(Cc3ccccc3)Cc3ccc(Nc4ccccc4)nc32)CC1 (stereo not drawn)	-3%	18µM*	16µM*	i	i
Cc1nc(N2CCN(C(=O)c3c(F)cccc3Cl)CC2)cc(C(F)(F)F)n1	-2%	-21%	-23%	i	i
Cc1cc2cc(-c3c(C)noc3C)nc(N(C)C)c2o1	-2%[70.6 µM]	100µM*	?	?	i
COc1ccc(Nc2cnc3ccc(-c4ccc(OC)c(OC)c4)nn23)cc1	-1%[70.6 µM]	?	14µM*	i	18µM*
O=C(NCCc1cnc[nH]1)c1cc(-c2ccccc2F)cc2c1OCCN2Cc1cccnc1	-15%	?	?	0%	i
O=C(NCc1ccccc1)C1CCCN1C(=O)c1cccc(-c2cccnc2)c1 (stereo not drawn)	·	-4%	-8%	·	·
CCc1nc2c(c(-c3ccc(Cl)cc3)n1)CCN(Cc1cccc3ccccc13)CC2	0%	45µM*	-23%	i	i
COc1ccc(Nc2ccc3ncn(-c4ccccc4)c(=O)c3n2)cn1	5%[70.6 µM]	100µM*	100µM*	-3%[88.5 µM]	i
CCO[C@H]1CN(C(=O)c2cc3ccc(OC)cc3n2C)C[C@@H]1O	-1%	2%	-5%	3%[11.5 µM]	i
COc1ccc(-c2cccc(C(=O)N3CCC(NC(=O)c4ccc5c(c4)OCO5)CC3)c2)nn1	·	-30%	-26%	·	·
c1ccc(-c2nnc3ccc(NCc4cccs4)nn23)nc1	5%[70.6 µM]	?	?	-17%[88.5 µM]	i
Cc1ccc(-c2cc(N3CCCN(C(=O)c4ccccc4F)CC3)n[nH]2)cc1C	-24%	28µM*	?	?	i
CSc1ccc(-c2cccc(C(=O)NCCN[S+](=O)([O-])c3cccc(C(F)(F)F)c3)c2)cc1	·	?	?	i	·
COc1cccc(NC(=O)c2ccc3c(c2)NC(C)(COc2ccc4[nH]ccc4c2)CO3)c1 (stereo not drawn)	-22%	25µM*	13µM*	-7%	i
